From PubChem
Only some compounds are listed: those with a hit (about 3.4% of all), similar ones and a draw of the others.
EWS-Fli block: EWS/Fli-driven NR0B1 reporter inhibitors, primary screen, A673 cells, NR0B1 luciferase, luminescence, MLPCN library | viability-normalised | inhibition, % at 12.6 µM | hit rate 0.67% among 350,000;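 active means mean inhibition of at least 50% after viability correction, with every replicate also passing that limit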;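 further: firefly luciferase signal divided by Alamar Blue viability fluorescence both relative to DMSO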
PAX8 inh HTS: inhibitors of PAX8-driven TPO luciferase reporter, primary screen, RMG-I cells, single concentration. SteadyGlo, 24 h. inhibition, % at 12.6 µM. hit rate 1.2% among 360,000. AID 652154, 2013;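 active means mean replicate inhibition at least 60% with every replicate also reaching 60%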;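 further: luciferase light reporting Pax8 driven TPO promoter activity; plate controls were median of neutral control wells for no effect and mitoxantrone controls for full effect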
LGR2 inh: inhibitors of bursicon-induced LGR2 CRE-luciferase signal, primary screen, cell-based, HEK293, CRE-luciferase reporter, bursicon stimulation; bursicon-stimulated, 4 h; hit rate 0.35% among 380,000; inhibition, % at 9.99 µM; Drosophila bursicon receptor LGR2 (rickets);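 active means drop in luminescence signal, shown as inhibition above about 50% in the replicate tests, limit read from the data, passing the limit was not always enough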;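 further: agonist challenge used bursicon conditioned medium at about half maximal strength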
PGC1a acetyl inh: inhibitors of PGC1a acetylation signal, primary screen, cell-based, U2OS, AlphaScreen, inhibitor mode; hit rate 0.17% among 350,000; inhibition, % at 15.6 µM; AID 651687, 2012; AlphaScreen anti-acetyl-lysine; with virally co-expressed GCN5 acetyltransferase;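 active means every replicate shows inhibition of at least 40%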;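 further: 0% = neutral control wells and 100% = positive control wells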
SIRT5 block: SIRT5 desuccinylase inhibitors, primary screen, biochemical, fluorescence imaging, single point, set 5; Purified SirT5, succinyl-peptide AMC, trypsin-coupled fluorescence; inhibition, % at 15 µM; hit rate 1.1% among 330,000; AID 652115, 2013; in the data active means inhibition above about 15%
Target sequence (Q9NXA8 whole entry, looked up): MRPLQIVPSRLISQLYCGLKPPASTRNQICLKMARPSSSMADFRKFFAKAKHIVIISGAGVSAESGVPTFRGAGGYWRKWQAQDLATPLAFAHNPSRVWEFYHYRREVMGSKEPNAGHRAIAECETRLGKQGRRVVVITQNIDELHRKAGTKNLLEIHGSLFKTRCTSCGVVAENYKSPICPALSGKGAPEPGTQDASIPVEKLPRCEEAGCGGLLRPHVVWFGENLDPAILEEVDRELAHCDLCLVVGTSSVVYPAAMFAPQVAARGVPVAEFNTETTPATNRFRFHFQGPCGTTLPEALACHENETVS
rRNA inh HTS: reduced GFP signal of wild-type E. coli, primary screen, bacterial rRNA inhibitor project, GFP/RFP fluorescence, OD600, single point | E. coli WT GFP vs humanized-ribosome RFP mutants, 24 h; active compounds read low; DMSO median 0, no signal -100 | hit rate 1.6% among 350,000 | AID 720706, 2013 | GFP signal change (wild-type ribosome), % (test concentration not listed);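 active means significant combined selectivity score with lowered wild-type GFP, culture density cut under 30%, mutant RFP and density less affected; inactive means any of these conditions unmet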
* marks the source's active call; other numbers are inactive results; x = not tested or not shown; ! = a repeat was not active.

SMILES	EWS-Fli block	PAX8 inh HTS	LGR2 inh	PGC1a acetyl inh	SIRT5 block	rRNA inh HTS
CC(C)CC#Cc1ccc2c(c1)O[C@@H](CN(C)Cc1ccncc1)[C@H](C)CN([C@@H](C)CO)S2(=O)=O	34	87*	5	2	2	-16
CC1CCCN(C(=O)c2nn(C)c3c2CS(=O)(=O)c2ccccc2-3)C1 (stereo not drawn)	x	10	9	-11	-8	0
CCCO/N=C1/C(=O)N(c2ccccc2)c2ccccc21	-3	12	-22	x	-2	-38*
O=C(Nc1ccc2ccccc2c1)c1ccccc1F	21	-37	52*	12	9	7
COCCCNC(=O)CN(CCc1ccccc1)S(=O)(=O)c1ccc(OC)cc1	3	11	19	2	1	-24*
O=C(NC1CCCC1)N1CC2(C1)[C@@H](c1ccccc1)[C@@H](CO)N2S(=O)(=O)Cc1ccccc1	1	-2	5	-17	x	-4
CC(C)(C)C(=O)CNCC(=O)C(C)(C)C	-7	-9	3	10	25*	14
CCS(=O)(=O)c1c([N+](=O)[O-])ncn1C	-3	-3	5	x	-1	x
COc1ccccc1NC(=O)Nc1ccc2c(c1)C(=O)N(C)C[C@@H](OC)[C@@H](C)CN[C@H](C)CO2	9	-8	8	1	0	2
O=C(O)c1ccccc1NS(=O)(=O)c1ccc(NN=Cc2ccc(F)cc2)c([N+](=O)[O-])c1	x	x	x	-2	x	x
Cc1ccccc1CN1[C@@H](Cc2ccccc2)COCCS1(=O)=O	-12	-21	7	-9	x	x
O=C(C[C@H]1CC[C@H]2[C@@H](COC[C@@H](O)CN2C(=O)c2ccccc2F)O1)N1CCCCC1	-1	-19	-2	-5	-1	-2
O=C(/C=C/c1ccc(F)cc1)NC(=S)N1CCOCC1	9	-33	-12	-9	1	11
CCOc1ccccc1C1NC(=O)NC(C)=C1C(=O)OCc1ccccc1 (stereo not drawn)	-8	-54	3	4	-3	-22
CCOC(=O)Cc1csc(NC(=O)Cc2ccc(Cl)cc2)n1	3	-27	10	x	-5	-22*
O=C(C[C@H]1C/C=C\C[C@@H](Cc2ccc(F)cc2)C(=O)OC[C@H]2CCCN2C1=O)N[C@@H](CO)Cc1ccccc1	5	-1	-8	2	-2	-5
COc1ccc(S(=O)(=O)N(C)C[C@@H]2Oc3ccc(NC(=O)NC(C)C)cc3CC(=O)N([C@@H](C)CO)C[C@H]2C)cc1	3	-23	-10	-4	3	-3
COc1cc(CNCCN2CCOCC2)ccc1OCc1ccc(Cl)cc1	x	x	x	-8	x	x
O=C(C1Cc2ccccc2CN1S(=O)(=O)c1ccc(F)cc1)N1CCOCC1 (stereo not drawn)	7	x	0	-14	25*	-11
CNCCC(Oc1ccccc1OC)c1ccccc1 (stereo not drawn)	3	-16	-2	0	22*	x
C[C@H](O)C#Cc1cnc2c(c1)C(=O)N([C@H](C)CO)C[C@H](C)[C@H](CN(C)Cc1ccc(-c3ccccc3)cc1)O2	9	87*	-15	6	4	0
C=C(CN(C)C)C(=O)c1ccc(C)cc1C	73*	85*	6	-72	9	-7
CNC(=O)Cn1c(C)cc(=O)c2cccc(OC)c21	12	6	-5	-1	-9	-1
CCCCS(=O)(=O)/C=C\C=C/S(=O)(=O)CCCC	x	x	x	97*	x	x
CN(C)CCOc1ccc(-c2c(-c3ccccc3)sc3ccccc23)cc1	41	80*	12	-5	x	-55
SMILES	EWS-Fli block	PAX8 inh HTS	LGR2 inh	PGC1a acetyl inh	SIRT5 block	rRNA inh HTS
COc1ccc2c3c([nH]c2c1)[C@H](CO)N(C(=O)c1cccnc1)CC31CN(C(=O)NC(C)C)C1	9	x	15	x	6	4
CCn1c(SCc2ccc(F)cc2)nc2c(c1=O)SCC2	9	-3	11	12	6	-31*
O=C(c1ccc2c(c1)OCO2)N1C[C@@H]2N[C@H](C1)C2c1ccc(-c2cccnc2)cc1 (stereo partly drawn)	64*!	2	9	15	-2	3
O=C(NCCN1C(=O)S/C(=C\c2ccc(Cl)c(Cl)c2)C1=O)c1cnccn1	x	-15	16	x	x	x
Cc1c(N=Nc2ccc(O)cc2)c(=O)n(-c2ccccc2)n1C	-1	1	-23	-8	6	6
COC(=O)c1cc(=O)n(CCc2ccc(OC)c(OC)c2)c(=Nc2ccc(F)c(Cl)c2)s1	13	17	55*	x	11	1
O=C(c1cc(-c2ccncc2)nc2ccc(Br)cc12)N1CCN(c2ccccn2)CC1	x	x	x	0	x	x
COc1ccc(S(=O)(=O)N(C)C[C@H]2Oc3cc(C#CC4CC4)ccc3S(=O)(=O)N([C@@H](C)CO)C[C@@H]2C)cc1	18	x	-7	-32	22*	-4
O=C1C=C(c2ccc3ncccc3c2)C[C@@H](c2ccc3c(c2)OCO3)C1	63*	14	2	x	x	7
S=C1NC2(CCCCC2)Cc2ccccc21	x	-13	1	-5	x	x
CN(C[C@H]1N[C@@H](CO)[C@@H]1c1ccc(-c2cccnc2)cc1)C(=O)c1ccccc1	21	98*	-8	-25	x	-2
C[C@@H]1CN([C@@H](C)CO)C(=O)Cc2cc(NC(=O)c3ccncc3)ccc2O[C@H]1CN(C)Cc1ccc(C(F)(F)F)cc1	7	26	-2	-14	x	-9
O=C(/C=C/c1ccccc1)c1ccc(NC2=NCCCS2)cc1	-48	-109	-17	21	-2	-26*
